Data taken from PubChem BioAssay AID1508621 (National Center for Advancing Translational Sciences (NCATS), 2021).
Records with an inconclusive call do not appear. Where a call stands in place of a potency, no number is given. Calls of active or inactive are those of the source. Calls follow the shape of the dose curve; as a rule, active = well fitted inhibition curve with a large enough effect; inconclusive = small, poorly fitted or top-dose-only effect; inactive = no such curve, though single readings can be large or run the other way.

Assay: Confirmatory qHTS for Identification of Small Molecule Inhibitors of Huntingtin Promoter Activity; also: nearly all actives have a fitted effect of over 65% in size
Settings: HEK293 HTT promoter firefly luciferase reporter, 24 h; series mostly up to 57.5 µM
From the text: Assay Provider: Russell L. Margolis M.D.
Department Neurology, Johns Hopkins University School of Medicine, Baltimore, MD
Huntington's Disease (HD) is a neurodegenerative disorder caused by a CAG repeat expansion in exon 1 of huntingtin (HTT). While there are currently no disease-modifying treatments for HD, recent efforts have focused on development of nucleotide-based therapeutics to lower HTT expression. As an alternative to siRNA or oligonucleotide methods, we hypothesized that suppression of HTT expression might be accomplished by small molecules that either (1) directly decrease HTT expression by suppressing HTT promoter activity or (2) indirectly decrease HTT expression by increasing the promoter activity of HTT-AS, the gene antisense to HTT that appears to inhibit expression of HTT.
We developed and employed a high throughput screen for modifiers of HTT and HTT-AS promoter activity using luminescent reporter HEK293 cells; of the 52,041 compounds tested, we identified 898 replicable hits. We used a rigorous stepwise approach to assess compound toxicity and the capacity of the compounds to specifically lower huntingtin protein in 5 different cell lines, including HEK293 cells, HD lymphoblastoid cells, mouse primary neurons, HD iPSCs differentiated into cortical-like neurons, and HD hESCs. We found no compounds which were able to lower huntingtin without lowering cell viability in all assays, though the potential efficacy of a few compounds at non-toxic doses could not be excluded.
SEQUENCE No. (1, 2, 3, etc.); […] (e.g., Cells, Incubation, Reagent, etc.); VALUE and DESCRIPTION.
1; Reagent; 4 uL; 2,500 Hek293 luciferase reporter cells per wells
3; Compound; 23 nL; Control inhibitor / compound library
5; Reagent; 2.5 uL; Firefly Luc reagent; Dual-Glo Luciferase Reporter Assay System (Promega)
6; Time; 10 min; room temperature incubation
7; Detection; Luminescence; FLuc
NOTES (numbers refer to sequence above)
1; High-throughput screening, measuring luminescence from a Hek293 luciferase reporter, was performed in 1,536 well white-walled tissue-culture treated plates. 2,500 cells were plated in 4 uL of Opti-MEM per well using a Multidrop Combi Reagent Dispenser (ThermoFisher).
2; Assay plates were cultured for 24 hours.
3; Control inhibitor (PTC124; final concentration of 50 uM) and compound library (at final concentrations of 460 nM - 57.5 uM) were added to the assay plate using the Kalypsis Pintool Robotic System equipped with 1536 pinheads.
4; Cells were then incubated for 24 hours at 37C prior to luminescence measurements.
5; In all cases, luminescence was measured using the Dual-Glo Luciferase Reporter Assay System (Promega) following the manufacturer's instructions.
6; Room temperature incubation.
7; Luminescence signal was obtained using the PerkinElmer ViewLux plate reader. Results were normalized to vehicle control (0% activity) and zero RLU (-100% activity).
Potency is read from the fitted curve at half-maximal effect.

Compound | Potency
Cc1ccc(-n2ncc3c(N(CCO)Cc4ccccc4)ncnc32)cc1 | inactive
COc1ccc(C(C)n2c(C)c3c(C)nnc(C)c3c2C)cc1 (stereo not given) | inactive
Cc1ccc(CN(C(=O)c2ccc(OCC(C)C)cc2)c2ccccn2)o1 | inactive
O=C(NCc1ccccc1)c1cc2ccc3cccnc3c2[nH]1 | inactive
CCOc1ccccc1C(=O)Nc1nc2c(s1)CC(C)CC2 (stereo not given) | inactive
COc1ccc(NC(=O)Cn2c(SCc3ccc(F)cc3)nc3cccnc32)cc1OC | inactive
CN(C)c1ccc(C(=C2C=CC(=[N+](C)C)C=C2)c2ccc(N(C)C)cc2)cc1 | 3.01 µM (active)
O=C(CCCCCCC(=O)Nc1ccccc1)NO | inactive
COCCn1c2c([n+](Cc3cnccn3)c1C)C(=O)c1ccccc1C2=O | 0.0953 µM (active)
Cc1ccc(CN2CCSc3ccc(C(=O)NCC(C)c4ccccc4)cc32)cc1 (stereo not given) | inactive
O=C(Nc1cccc(C(=O)N2CCN(c3ccc(Cl)cc3)CC2)c1)c1nsc2ccccc12 | inactive
Cc1cccc(CSc2cn(CC(=O)N3CCOCC3)c3ccccc23)c1 | inactive
O=C(CN(c1cccc(C(F)(F)F)c1)S(=O)(=O)c1ccccc1)Nc1cccc(Cl)c1 | 26.9 µM (active)
CN(C)c1ccc(C(=O)NCCCCCCC(=O)NO)cc1 | inactive
N#CC[C@H](C1CCCC1)n1cc(-c2ncnc3[nH]ccc23)cn1 | inactive
Cc1ccc2nc(CSc3nnc(NC(=O)COc4ccccc4)s3)cc(=O)n2c1 | inactive
Cc1cc(C)c(Cn2c3ccccc3c3cnn(CC(=O)N4CCCCC4)c(=O)c32)c(C)c1 | inactive
COC(=O)c1c(C)oc2ccc(N(C(=O)c3ccncc3)S(=O)(=O)c3ccc(OC)cc3)cc12 | 3.79 µM (active)
Cc1csc2nc(COC(=O)c3ccccc3NC(=O)c3ccccc3Cl)cc(=O)n12 | inactive
Cn1c(=O)n(C)c2cc(NS(=O)(=O)c3ccc(F)cc3)ccc21 | inactive

Compound | Potency
COc1cc(OC)c(OC)cc1/C=C/c1nc2cc3ccccc3cc2c(=O)n1-c1ccc(F)c(Cl)c1 | inactive
Cc1nc(Nc2n[nH]c3c2CN(C(=O)N[C@H](CN(C)C)c2ccccc2)C3(C)C)c2sccc2n1 | inactive
CN(C)c1ccc(Nc2nc(N)n(C(=O)c3c(F)cccc3F)n2)cc1 | inactive
O=C(O)c1cc(-n2c(/C=C\c3ccc(F)cc3)nc3ccccc3c2=O)ccc1Cl | inactive
O=C(NCCC1=CCCCC1)c1ccc2c(c1)N(Cc1cccc(Cl)c1)C(=O)c1ccccc1S2(=O)=O | inactive
O=C(Cc1ccccc1)Nc1cccc(-c2cn3cccnc3n2)c1 | inactive
CC1CCN(C(=O)CN2c3ccc(Br)cc3-c3ccccc3S2(=O)=O)CC1 | inactive
CCc1c(C)sc2c1CCN(Cc1ccc(F)cc1)C2c1ccccc1 (stereo not given) | inactive
CCOc1ccc(-n2c(/C=C/c3cccc(F)c3)nc3cc(OC)c(OC)cc3c2=O)cc1 | inactive
CCOc1ccc(C(=O)N(Cc2cc(OC)c(OC)c(OC)c2)c2ccccn2)cc1 | inactive
C1=CCOCc2cc(ccc2OCCN2CCCC2)Nc2nccc(n2)-c2cccc(c2)OCC1 | 9.53 µM (active)
COc1ccccc1C1CC(=O)NC(C)=C1C(=O)OC1CCCCCC1 (stereo not given) | inactive
CCN(CCCNC(=O)CSc1cc(=O)n(CC)c2ccccc12)c1ccccc1 | inactive
Cc1ccc(C(=O)Nc2ccc(F)cc2)cc1S(=O)(=O)N1CCCCCC1 | inactive
Cn1cc(CNCC2CCN(c3ncc(C(=O)NO)cn3)CC2)c2ccccc21 | inactive
CCOc1ccc(C(=O)NCc2ccc3c(c2)CCN3C(=O)c2ccccc2)cc1 | inactive
CCOc1ccccc1NC(=O)C(=O)c1cc(C)n(-c2ccc(F)cc2)c1C | inactive
CCCCN1CC(c2nc3ccccc3n2CCCCOc2ccc(C)c(C)c2)CC1=O (stereo not given) | 19 µM (active)
O=C(CSc1nccn1Cc1ccco1)Nc1cc(C(F)(F)F)ccc1Cl | inactive
Cc1cc(C)cc(NC(=O)Nc2cccs2)c1 | inactive
